TDP1 cell CPT = growth inhibition of DT40 Tdp1-/-;hTDP1 cells with camptothecin (screen for TDP1 inhibitors). chicken DT40 Tdp1-/-;hTDP1 cells + 20 nM CPT, ATP luminescence, 48 h. Potency, µM (top dose mostly 46.2 µM), without a hit: top-dose activity change, negative = growth inhibition, most hits filed as inhibitors. actives 12% (n = 420,000). AID 686979; also: potency is read from the fitted curve at half-maximal effect; nearly all actives have a fitted effect of over 55% in size
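Chicken DT40 Tdp1-/- cells complemented with human TDP1, 400 cells/well, exposed to compounds plus 20 nM camptothecin for at least 48 h at 37 C; viability read as ATP content by CellTiter-Glo luminescence.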
HT1080-NT tox = kills 2HG-producing HT-1080-NT fibrosarcoma cells; HT-1080-NT fibrosarcoma viability, CellTiter-Glo ATP luminescence, 48 h; Potency, µM (series often up to 46.1 µM), for inactives: top-dose activity, negative = less viability, hits mostly cytotoxic; actives 1.6% (n = 360,000); AID 686970;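 also: NT is the 2HG producing partner of a matched IDH1 knockdown line; potency is read from the fitted curve at half-maximal effect; 0% = DMSO-treated cells and -100% = media-only wells without cells; nearly all actives have a fitted effect of over 55% in size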
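HT-1080-NT; 750 cells/well; 5% FBS RPMI; 48 h compound, 37 degrees C; CellTiter-Glo luminescence; curve fitting and curve-class assignment.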
IL1B secr inh = blocks inflammasome-driven IL-1 beta release; THP-1 LPS/ATP IL-1B secretion, AlphaLISA, 16 h; hits give low values; activity change, % at 57.5 µM; actives 4.7% (n = 360,000); AID 743279; in the data active = activity change below about -50%; inconclusive = mostly about -30% to -49%
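THP-1 cells pretreated 1 hr with compounds (up to 57.5 uM final), then stimulated with LPS (250 ng/mL final) plus ATP (1.25 mM final); secreted IL-1B measured by AlphaLISA after 16 hr, decreased signal indicating inhibition.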
TDP1 cell noCPT = qHTS for Inhibitors of human tyrosyl-DNA phosphodiesterase 1 (TDP1): qHTS in cells in absence of CPT; DT40 Tdp1-/- hTDP1 cells, no CPT, ATP luminescence, 48 h; Potency, µM (top dose mostly 46.2 µM), without a hit: at the top dose activity change, negative = growth inhibition, actives largely listed as inhibitors; actives 15% (n = 420,000); also: potency is read from the fitted curve at half-maximal effect; nearly all actives have a fitted effect of over 55% in size
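Growth kinetics read by CellTiter-Glo luminescence after ≥48 hr at 37 °C. Cells: DT40 Tdp1-/- stably carrying human TDP1, 400 per well, compound exposure in the absence of CPT (DMSO vehicle).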
12-LOX inh = ALOX12 (human) lipoxygenase inhibition. Potency, µM (top dose mostly 108 µM), for inactives: at the highest dose activity change, negative = inhibition, most hits filed as inhibitors. purified 12hLO, xylenol orange hydroperoxide absorbance. AID 1671190. P18054. actives 1.1% (n = 580,000); also: potency is read from the fitted curve at half-maximal effect
Target sequence (P18054 whole entry, looked up): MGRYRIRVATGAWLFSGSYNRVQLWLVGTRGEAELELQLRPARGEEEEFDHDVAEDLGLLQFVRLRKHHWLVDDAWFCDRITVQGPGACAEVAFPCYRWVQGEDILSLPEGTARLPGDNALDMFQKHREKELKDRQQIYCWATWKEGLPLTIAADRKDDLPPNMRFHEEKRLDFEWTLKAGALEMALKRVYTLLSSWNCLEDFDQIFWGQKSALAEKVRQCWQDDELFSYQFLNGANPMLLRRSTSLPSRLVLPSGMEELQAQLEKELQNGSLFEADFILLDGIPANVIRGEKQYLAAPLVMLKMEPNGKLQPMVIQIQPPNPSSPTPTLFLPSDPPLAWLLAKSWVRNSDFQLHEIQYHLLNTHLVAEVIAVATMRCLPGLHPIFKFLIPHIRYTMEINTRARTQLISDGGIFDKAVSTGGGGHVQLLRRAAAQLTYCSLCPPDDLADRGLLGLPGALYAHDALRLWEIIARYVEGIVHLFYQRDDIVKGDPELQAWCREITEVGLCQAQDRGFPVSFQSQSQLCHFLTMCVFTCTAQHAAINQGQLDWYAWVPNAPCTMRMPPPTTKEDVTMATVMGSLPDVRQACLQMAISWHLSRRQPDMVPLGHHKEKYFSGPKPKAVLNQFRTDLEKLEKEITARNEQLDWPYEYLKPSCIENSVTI
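Purified human 12hLO (150 nM final) in 25 mM Hepes, 0.01% Triton X-100, pH 7.0 was preincubated 15 min at room temperature with compound. Then 40 uM arachidonic acid was added, 30 min. Hydroperoxide was read by Fe-XO absorbance ratio 573/405 nm.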
HT1080 IDH1KD tx = toxicity to HT-1080 IDH1 knockdown cells (counter line); HT-1080 IDH1 knockdown viability, ATP luminescence, 48 h; Potency, µM (doses to about 46.1 µM), for the others: at the highest dose activity, negative = toxicity, usual class: cytotoxic; actives 2% (n = 360,000); AID 686971;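 also: potency is read from the fitted curve at half-maximal effect; 0% = DMSO wells and -100% = cell-free medium wells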
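% activity derives from luminescence (CellTiter-Glo), normalised to DMSO and no-cell wells. HT-1080-IDH1KD cells, 750/well, had 48 h compound exposure at 37 °C.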
* = called active by the depositor; u = inconclusive; x = not tested or not shown; [ ] = another dose, or the depositor's remark. Shown is part of a subset that was picked to be rich in hits. Unless noted, calls follow the shape of the dose curve; as a rule, active = well fitted curve in the direction sought with a large enough effect; inconclusive = small, poorly fitted or top-dose-only effect, or another doubt; inactive = no such curve, though single readings can be large; an effect the other way counts as inactive or inconclusive. Unless noted, % is scaled to controls: 0 for no effect and ±100 for the full control effect.

SMILES	TDP1 cell CPT	HT1080-NT tox	IL1B secr inh	TDP1 cell noCPT	12-LOX inh	HT1080 IDH1KD tx
CC(=O)Nc1cccc(NC(=O)Nc2ccc(F)cc2F)c1	14%	18%	9	u	4%	22%
c1ccc(-c2nc3ccccn3c2-c2ccccc2)cc1	u	-17%	0	12µM*	-10%	-28%
O=C(C[n+]1cc(Br)cc2ccccc21)c1ccccc1	18µM*	-6%	26	18µM*	u	-8%
N#CC(=C1C=C(Br)C(=NO)C=C1Cl)c1ccc(Cl)cc1	4.6µM*	-20%	u	2.6µM*	u	-19%
COC(=O)C1=C(C(=O)OC)SC2(S1)C(C(=O)OC)=C(C(=O)OC)SC1=C2c2cccc(C)c2NC1(C)C	9.2µM*	4µM*	-7	23µM*	0%	7.1µM*
CCOC(=O)CN1C2=NCCN2c2ccccc21	5%	7%	18	-7%	11%	3%
CCN(CC)CCNC(=O)c1cn(CC)c2ccc(S(=O)(=O)N3CCc4ccccc4C3)cc2c1=O	u	-3%	-28	u	29%	0%
Cc1ccc(NC(=O)c2cc([N+](=O)[O-])ccc2NCc2cccnc2)cc1Cl	u	u	-54*	u	-12%	u
COC(=O)c1cnc(N2CCCCC2C)c2ccccc12 (stereo unspecified)	x	x	x	x	-25%	x
CC1=C(C(=O)Nc2ccccc2)C(c2cccs2)n2nnnc2N1 (stereo unspecified)	3%	3%	-5	-14%	-22%	5%
Fc1ccc(CN2C3=NCCN3c3ccccc32)cc1	-14%	1%	-7	u	469%	-15%
CCc1cccc2c(C(=O)CN3C(=O)NC4(CCCCC4)C3=O)c[nH]c12	5.8µM*	-26%	-2	5.8µM*	-8%	u
CN(C1CCCCC1)S(=O)(=O)c1ccc2c(c1)c(=O)c(C(=O)NCCc1ccc(Cl)cc1)cn2C	u	x	x	21µM*	u	x
COCCNc1nc(NCc2cccc(Cl)c2)c2cnn(C)c2n1	u	x	x	15µM*	u	x
O=C(COc1ccc(Cl)cc1Cl)Nc1ccccn1	-19%	-25%[9.24 µM]	-22	-6%	-10%	10µM*
Cc1[nH]c2ccccc2c1N=Nc1c(C)n(C)n(-c2ccccc2)c1=O	21µM*	-7%	-6	u	u	10%
O=c1c(-c2cc3ccccc3[nH]2)nc2ccccc2n1C(CCc1ccccc1)c1nc2ccccc2[nH]1 (stereo unspecified)	u	u	-22	18µM*	-42%	u
COc1ccc(C(=O)Nc2ccc(-c3noc([C@@H]4CCCN4Cc4cnc5ccccc5c4)n3)cn2)cc1	x	x	x	x	27%	x
CC(C)(C)NC(=O)CNC(=O)C1CCCN1S(=O)(=O)c1ccc(Cl)s1 (stereo unspecified)	x	x	x	x	42%	x
CCOC(=O)[C@]12CCCC=C1N(CCc1ccc(OC)c(OC)c1)C(=O)[C@H](CC(=O)N1CCN(C(=O)C3CC3)CC1)C2	-10%	9%	19	-14%	8%	17%
CCCCc1cc(=O)oc2c(C)c(OC(C)C(=O)NCc3cccnc3)ccc12 (stereo unspecified)	x	x	x	x	2%	x
COc1ccccc1CN1CCN(Cc2nc(-c3ccccc3)no2)CC1	-10%	-1%	34	0%	-1%	0%
CC1=CC(C)(C)N2C(=O)C3(SCC(=O)N3c3ccc(F)cc3)c3cc(C)cc1c32 (stereo unspecified)	29µM*	-16%	-16	10µM*	7%	-4%
